KDM5B inhibitor – inhibitors of human KDM5B histone demethylase. 220,000 tested, 2.6% active. AID 1347165. Q9UGL1. Potency, µM (series often up to 57.7 µM), actives largely listed as inhibitors. KDM5B demethylase, FDH-coupled NADH fluorescence (FDH is formaldehyde dehydrogenase); further: potency means the concentration at half of the fitted maximal effect; 0% is about no effect; nearly all actives have a fitted effect of over 70% in size
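Coupled FDH/NAD⁺ fluorescence readout. KDM5BΔAP 200 nM final; compound titration, 10 min RT preincubation; substrate mix 12.5 µM H3K4me3, 25 µM 2-OG, 50 µM Fe(II), 100 µM ascorbate, 0.25 mM NAD⁺, 0.25 U/mL FDH; ΔRFU over 30 min.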
SNCA expr inh – inhibitors of alpha-synuclein (SNCA) gene expression. HEK-293 SNCA-luciferase knock-in, luminescence, 24 h. Potency, µM (top dose mostly 57.2 µM), inactives show top-dose activity change, negative = inhibition, hits mostly inhibitors. 140,000 tested, 0.17% active;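 further: potency means the concentration at half of the fitted maximal effect; plate controls were DMSO cells for no effect and cell-free wells for full effect; nearly all actives have a fitted effect of over 45% in size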
IP6K1 inhibitor – IP6K1 kinase inhibition; Q92551; IP6K1 kinase, ADP-Glo luminescence, 2 h; hits give low values; activity change, % (series mostly up to about 58 µM); 140,000 tested, 0.81% active; AID 1645851; in the data active means activity change below about -25%; further: on the % scale 0 is the no-effect control and ±100 the full control effect
Target sequence (Q92551 whole entry, looked up): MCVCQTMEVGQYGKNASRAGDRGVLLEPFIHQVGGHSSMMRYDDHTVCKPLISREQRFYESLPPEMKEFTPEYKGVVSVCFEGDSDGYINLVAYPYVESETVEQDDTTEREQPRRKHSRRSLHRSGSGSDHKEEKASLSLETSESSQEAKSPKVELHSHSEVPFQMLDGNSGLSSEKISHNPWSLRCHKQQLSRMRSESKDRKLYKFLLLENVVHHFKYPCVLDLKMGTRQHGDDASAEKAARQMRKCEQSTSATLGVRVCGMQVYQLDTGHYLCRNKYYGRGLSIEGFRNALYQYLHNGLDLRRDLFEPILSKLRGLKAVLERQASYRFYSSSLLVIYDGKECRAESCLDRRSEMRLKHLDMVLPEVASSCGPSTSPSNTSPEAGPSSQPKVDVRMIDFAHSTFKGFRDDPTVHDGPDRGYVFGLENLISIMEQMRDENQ
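ADP-Glo luminescence measures ADP made by human IP6K1 during a 2 h RT reaction with ATP/IP6 (mix at 1.3 mM/130 uM); top library doses 57.5 and 19.1 uM final.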
HEK293 viab – counter-screen for SNCA expression inhibitors: cell viability; HEK-293-SNCA-luc viability, GF-AFC fluorescence, 24 h; Potency, µM (top dose mostly 57.1 µM), for inactives: at the highest dose activity change, negative = cytotoxicity, hits mostly cytotoxic; 150,000 tested, 0.12% active; AID 1671193;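 further: potency means the concentration at half of the fitted maximal effect; 0% = DMSO-treated cells and -100% = medium-only wells without cells; nearly all actives have a fitted effect of over 30% in size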
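HEK-293-SNCA-luc cells (1500/well) plated 24 h, then exposed 24 h to a dilution series; GF-AFC added 30 min at 37C, fluorescence 405/540 nm; normalised to medium-only and DMSO wells, Hill fit.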
Starred values were filed as active, the others as inactive; [ ] = dose if it differs, or a comment. A selection: hits, their analogues and other compounds. The true share with any hit is near 2.9%. Unless noted, the call rests on the fitted dose curve; in most records, active means well fitted curve in the direction sought with a large enough effect; inconclusive means small, poorly fitted or top-dose-only effect, or another doubt; inactive means no such curve, though single readings can be large; an effect the other way counts as inactive or inconclusive.

What do the screens show for `CCCc1ccc(S(=O)(=O)NC2CCN(c3ccc(=O)n(CC4CC4)n3)CC2)cc1`?
KDM5B inhibitor: 28.2µM*; SNCA expr inh: inconclusive; IP6K1 inhibitor: 5.7; HEK293 viab: -6.0%

How did O=C(NCc1ccc(-c2cnc3c(Oc4ccccc4)nccn23)cc1)c1cccc(O)c1 do in these assays?
KDM5B inhibitor: inconclusive; SNCA expr inh: -4.2%[87.6 µM]; IP6K1 inhibitor: -10.8; HEK293 viab: -4.4%[87.6 µM]

Results for Cn1ccc2c(C(=O)NCc3cccnc3)nc(-c3cccc(O)c3)cc21 ?
KDM5B inhibitor: 39.8µM*; SNCA expr inh: 25.6%[87.6 µM]; IP6K1 inhibitor: 8.3; HEK293 viab: -20.9%[87.6 µM]

Results for COc1ccc(-c2nc(N3CCOCC3)cc3c2CN(Cc2ccccc2)C3=O)cc1 ?
KDM5B inhibitor: inactive; SNCA expr inh: 58.7%[87.6 µM]; IP6K1 inhibitor: 12.5; HEK293 viab: 3.0%[87.6 µM]

What do the screens show for `O=C1OCCCN1CCNc1ccc(-c2nc(-c3ccccc3F)no2)cn1`?
KDM5B inhibitor: 28.2µM*; SNCA expr inh: 0.7%; IP6K1 inhibitor: 2.7; HEK293 viab: -2.7%

What do the screens show for `Cc1cc(CNC(=O)c2cc(-c3ccco3)nc3c(Cl)cccc23)no1`?
KDM5B inhibitor: 28.2µM*; SNCA expr inh: 4.9%; IP6K1 inhibitor: -5.7; HEK293 viab: -11.2%

Results for COc1ccc2nc3n(c2c1)[C@@H](CNCc1ccccc1)COC3 ?
KDM5B inhibitor: inactive; SNCA expr inh: 5.0%[87.6 µM]; IP6K1 inhibitor: -5.8; HEK293 viab: -13.2%[87.6 µM]

What do the screens show for `O=C(c1n[nH]c2c1CCCC2)N1CCc2c(nc3cc[nH]n3c2=O)C1`?
KDM5B inhibitor: 28.2µM*; SNCA expr inh: 12.2%; IP6K1 inhibitor: 11.8; HEK293 viab: 3.1%

Results for Cc1ccc(CC/C=N/NC(N)=S)o1 ?
KDM5B inhibitor: inactive

Results for COC(=O)CNC(=O)c1cc(-c2cccnc2)c2nncn2n1 ?
KDM5B inhibitor: 100µM*; SNCA expr inh: 15.2%; IP6K1 inhibitor: 18.5; HEK293 viab: 1.4%

Results for CN(C)CCOc1cccc2c1c(NC(=O)c1ccn[nH]1)nn2-c1ccc(F)cc1 ?
KDM5B inhibitor: inconclusive; SNCA expr inh: 25.1%; IP6K1 inhibitor: 3.3; HEK293 viab: -12.0%

How did CCCc1cc(CN(C)c2nc(CCN)nc3sc(C)c(C)c23)[nH]n1 do in these assays?
KDM5B inhibitor: 22.4µM*; SNCA expr inh: -10.9%; IP6K1 inhibitor: 19.5; HEK293 viab: -8.9%

Results for CCCS(=O)(=O)N1CC[C@@H](CC(=O)O)[C@@H](CC2=NCCc3cc(OC)ccc32)C1 ?
KDM5B inhibitor: 31.6µM*; SNCA expr inh: -2.1%[87.6 µM]; IP6K1 inhibitor: -1.6; HEK293 viab: -0.1%[87.6 µM]

What do the screens show for `COc1ccc(Cc2nnc(Nc3ccc(OC)cc3)[nH]c2=O)cc1`?
KDM5B inhibitor: inactive

Results for O=c1c(-c2ccc(O)cc2)coc2cc(OC3O[C@H](CO)[C@H](O)[C@H](O)[C@H]3O)cc(O)c12 (stereo partly drawn) ?
SNCA expr inh: 5.41µM*; HEK293 viab: -8.1%

Results for COCCNC(=O)c1ccc2c(c1)N(C)C(CC(=O)NC1CCC1)CO2 (stereo not drawn) ?
KDM5B inhibitor: 28.2µM*; SNCA expr inh: -27.2%; IP6K1 inhibitor: 11.9; HEK293 viab: 2.3%

What do the screens show for `O=C(NCc1ccc(Cl)nc1)c1cc2cccnn2n1`?
KDM5B inhibitor: 35.5µM*; SNCA expr inh: -11.1%[87.6 µM]; IP6K1 inhibitor: 4.4; HEK293 viab: 4.7%[87.6 µM]

Results for COc1cccc(-c2nc(N3CCOCC3)cc3c2CN(CC(F)(F)F)C3=O)c1OC ?
KDM5B inhibitor: 31.6µM*; SNCA expr inh: 18.7%[87.6 µM]; IP6K1 inhibitor: 8.0; HEK293 viab: 0.9%[87.6 µM]

What do the screens show for `COc1ccc(CN2CCNC(=O)C2CC(=O)NC2CCOCC2)c(F)c1` (stereo not drawn)?
KDM5B inhibitor: inactive

What do the screens show for `CN1CC2(CCN(Cc3cccn3C)CC2)CC1C(=O)N1CCOCC1` (stereo not drawn)?
KDM5B inhibitor: 15.8µM*; SNCA expr inh: 14.0%; IP6K1 inhibitor: -8.0; HEK293 viab: 0.2%

Results for Cc1ccc(C2(O)CCN(c3ncccc3C(F)(F)F)CC2)nc1 ?
KDM5B inhibitor: inactive; SNCA expr inh: -6.2%; IP6K1 inhibitor: -11.4; HEK293 viab: 5.0%

What do the screens show for `CCc1nc2c(=O)n(CC(=O)N(CC)Cc3ccccc3)nc(C)c2s1`?
KDM5B inhibitor: inactive; SNCA expr inh: -27.0%; IP6K1 inhibitor: 2.0; HEK293 viab: -15.8%

What do the screens show for `COc1ccc(F)cc1-c1cccc(C(=O)NCCNC(=O)c2ccc(F)cc2)c1`?
SNCA expr inh: -0.9%; IP6K1 inhibitor: -7.2; HEK293 viab: 4.9%

How did O=C(CCN1c2ccccc2Sc2ccccc21)N1CCCC(c2nc(C3CCOCC3)no2)C1 (stereo not drawn) do in these assays?
KDM5B inhibitor: 25.1µM*; SNCA expr inh: -13.3%; IP6K1 inhibitor: 24.2; HEK293 viab: -7.6%
